Here are results for 17 compounds from PubChem BioAssay (EPA / NIEHS).

Read-out in experiment [1]: Thrombomodulin, THBD (gene 7056)
Nature of the experiment: BSK_CASM3C_Thrombomodulin: BioMAP Diversity Plus: CASM3C Assay for Thrombomodulin Biomarker Activity (AID 2283051).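 Further: thrombomodulin protein level measured by ELISA 24 h after dosing.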 The note with it: primary human coronary artery smooth muscle cells; actives raise or lower the signal.

Read-out in experiment [2]: Tissue Factor, F3 (gene 2152)
Nature of the experiment: BSK_CASM3C_TissueFactor: BioMAP Diversity Plus: CASM3C Assay for Tissue Factor Biomarker Activity (AID 2283052).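 Further: cell surface tissue factor protein level read by ELISA.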 The note with it: primary human coronary artery smooth muscle cells; actives raise or lower the signal.

Read-out in experiment [3]: Interferon-gamma inducible Protein 10 (IP10), CXCL10 (gene 3627)
Nature of the experiment: BSK_hDFCGF_IP10: BioMAP Diversity Plus: hDFCGF Assay for Interferon-gamma inducible Protein 10 (IP10) Biomarker Activity (AID 2283053). The following applies: primary human foreskin fibroblasts; actives raise or lower the signal. The method in brief:
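ELISA read-out of IP-10 (CXCL10) from primary human skin fibroblasts, 24 h after compound addition. Gain or loss of signal versus DMSO baseline, bidirectional curve fitting.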

Read-out in experiment [4]: Urokinase-type plasminogen activator receptor (uPAR), PLAUR (gene 5329)
In words: BSK_CASM3C_uPAR: BioMAP Diversity Plus: CASM3C Assay for Urokinase-type plasminogen activator receptor (uPAR) Biomarker Activity (AID 2283054).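 Further: cell-surface uPAR protein level quantified by ELISA.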 The following applies: primary human coronary artery smooth muscle cells; actives raise or lower the signal.

Read-out in experiment [5]: Vascular cell adhesion molecule 1 (VCAM1), VCAM1 (gene 7412)
In words: BSK_CASM3C_VCAM1: BioMAP Diversity Plus: CASM3C Assay for Vascular cell adhesion molecule 1 (VCAM1) Biomarker Activity (AID 2283055).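 Further: VCAM-1 protein level quantified by ELISA on the cells.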 The note with it: primary human coronary artery smooth muscle cells; actives raise or lower the signal.

Read-out in experiment [6]: Collagen III, COL3A1 (gene 1281)
Nature of the experiment: BSK_hDFCGF_CollagenIII: BioMAP Diversity Plus: hDFCGF Assay for Collagen III Biomarker Activity (AID 2283056). The note with it: primary human foreskin fibroblasts; actives raise or lower the signal. The gist of the method:
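Response relative to DMSO, fitted in both directions, reflects ELISA-measured collagen III in human primary skin fibroblasts 24 h after compound addition.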

Read-out in experiment [7]: Epidermal growth factor receptor (EGFR), EGFR (gene 1956)
Nature of the experiment: BSK_hDFCGF_EGFR: BioMAP Diversity Plus: hDFCGF Assay for Epidermal growth factor receptor (EGFR) Biomarker Activity (AID 2283057). The note with it: primary human foreskin fibroblasts; actives raise or lower the signal. The method in brief:
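ELISA readout of EGFR on human dermal fibroblasts (primary foreskin cells), 24 h post-dosing; bidirectional curve fit vs DMSO baseline, gain or loss of signal scored.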

Read-out in experiment [8]: Interleukin-8 (IL8), CXCL8 (gene 3576)
In words: BSK_hDFCGF_IL8: BioMAP Diversity Plus: hDFCGF Assay for Interleukin-8 (IL8) Biomarker Activity (AID 2283058). The note with it: primary human foreskin fibroblasts; actives raise or lower the signal. The gist of the method:
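Fibroblast monolayers (human foreskin, hDFCGF) received test chemical for 24 h before ELISA detection of IL-8; either increases or decreases relative to DMSO count as activity.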

A short description of experiment [9]: BSK_hDFCGF_Proliferation: Cell Proliferation Assessment in the BioMAP Diversity Plus: hDFCGF Assay (AID 2283059).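 Further: curves fitted for both rise and fall of signal versus DMSO baseline.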 The note with it: primary human foreskin fibroblasts. The method in brief:
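This proliferation readout used SRB total-protein staining of human foreskin fibroblasts […], normalized to DMSO with bidirectional curve fitting.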

Read-out in experiment [10]: Macrophage colony-stimulating factor (MCSF), CSF1 (gene 1435)
Nature of the experiment: BSK_hDFCGF_MCSF: BioMAP Diversity Plus: hDFCGF Assay for Macrophage colony-stimulating factor (MCSF) Biomarker Activity (AID 2283060). The note with it: primary human foreskin fibroblasts; actives raise or lower the signal. The gist of the method:
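fibroblasts (human foreskin, primary), 24 h post-dose; M-CSF by ELISA; bidirectional fit, DMSO = baseline.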

“And” between values parts separate entries of the source, which are not always exact repeats. Equal values may be shown once. More than one record can exist for a structure, and the calls need not agree. The source made the active and inactive calls. How the source made its calls: active means hit-call score of the fitted dose curve at least 0.9, where 1 is the maximum; inactive means score below 0.9.

The AC50 is the midpoint of the concentration-response curve, whichever way the signal moves. Turning to `OCC(F)(F)C(F)(F)C(F)(F)C(F)(F)C(F)(F)C(F)(F)C(F)(F)C(F)(F)CO`, the result in [1], in experiment [2], in experiment [4], in [5] and in experiment [8] was inactive. Also, the AC50 was 44.9 µM (active) and 44.5 µM (active) in experiment [3]; 40.9 µM (active) in [5]; 30 µM (active) and 42.7 µM (active) in [6]; 47.8 µM (active) and 48.7 µM (active) in [7]; 48 µM (active) in experiment [8]; 39.8 µM (active) and 47.9 µM (active) in [9]. The AC50 in experiment [10] was 47.9 µM (active) and 46.7 µM (active).

Turning to `CO[Si](C)(CCC(F)(F)C(F)(F)C(F)(F)C(F)(F)C(F)(F)C(F)(F)F)OC`, the result in experiment [1], in experiment [2], in experiment [3], in [4], in experiment [5] and in experiment [6] was inactive. The outcome in [7], in [8], in [9] and in experiment [10] was inactive.

For the compound `FC(F)(F)C(F)(F)C(F)(F)C(F)(F)C(F)(F)C(F)(F)CC[Si](Cl)(Cl)Cl`, the outcome in experiment [1], in experiment [2], in [3], in experiment [4], in experiment [5] and in experiment [6] was inactive. The outcome in [8], in experiment [9] and in experiment [10] was inactive.

For the compound `O=C(O)C(F)(F)C(F)(F)C(F)(F)OC(F)(F)F`, the outcome in experiment [1], in experiment [2], in experiment [3], in [4], in experiment [5] and in experiment [6] was inactive. Also, the outcome in experiment [8], in experiment [9] and in experiment [10] was inactive.

Turning to `OCCCCC(F)(F)C(F)(F)C(F)(F)C(F)(F)F`, the outcome in experiment [1], in [2], in experiment [3], in experiment [4], in experiment [5] and in experiment [6] was inactive. The outcome in experiment [8], in [9] and in [10] was inactive.

With `NC(=O)C(F)(F)C(F)(F)C(F)(F)C(F)F`, the outcome in [1], in experiment [2], in experiment [3], in experiment [4], in [5] and in [6] was inactive. Further, the outcome in [8], in experiment [9] and in experiment [10] was inactive.

For the compound `CCOC(C=C(C)CCC=C(C)C)OCC`, the outcome in experiment [1] and in experiment [8] was inactive. The half-maximal activity concentration (AC50) in [2] was 28.6 µM (active); in experiment [3], 29.8 µM (active); in [4] it was 31.4 µM (active); in experiment [5], 25.7 µM (active); in experiment [6], 29 µM (active); in experiment [9] it was 32.2 µM (active). Further, the AC50 in experiment [10] is 32.8 µM (active).

For `C[C@]12CC[C@H]3C(=CCc4cc(O)ccc43)[C@@H]1CCC2=O`, the result in experiment [1], in experiment [2], in experiment [3], in experiment [4], in [5] and in [6] was inactive. Besides, the outcome in [8], in [9] and in experiment [10] was inactive.

`OCC(O)CC(F)(F)C(F)(F)C(F)(F)C(F)(F)C(F)(F)C(F)(F)C(F)(F)C(F)(F)F` (stereo not given): the outcome in experiment [1], in [2], in [3], in experiment [4], in experiment [5] and in experiment [6] was inactive. In addition, the result in experiment [8], in experiment [9] and in experiment [10] was inactive.

As for `O=C1c2c(O)ccc(Nc3ccc(CCO)cc3)c2C(=O)c2c([N+](=O)[O-])ccc(O)c21`, the concentration at half-maximal activity (AC50) in [1] is 20 µM (active); in experiment [3], 20 µM (active); in experiment [6], 20 µM (active); in experiment [9] it was 10.4 µM (active); in experiment [10] it was 8.52 µM (active). Moreover, the result in [2], in experiment [4], in experiment [5] and in experiment [8] was inactive.

On to `NC(O)(C(F)(F)F)C(F)(F)F`, for which the outcome in experiment [1], in experiment [2], in experiment [3], in experiment [4], in [5] and in experiment [6] was inactive. Further, the outcome in experiment [7], in experiment [8], in [9] and in experiment [10] was inactive.

For `CCN=C1C=CC(=C(c2ccc(N(CC)CC)cc2)c2ccc(N(CC)CC)cc2)c2ccccc21`, the AC50 in [1] is 1.03 µM (active) and 1.42 µM (active); in [2], 149 nM (active) and 1.21 µM (active); in [3], 1.52 µM (active) and 1.32 µM (active); in experiment [4], 3.87 µM (active) and 3.2 µM (active); in experiment [5] it was 5.39 µM (active) and 2.81 µM (active); in experiment [6], 1.15 µM (active) and 1.3 µM (active). In addition, the concentration at half-maximal activity (AC50) in [8] is 2.89 µM (active) and 2.29 µM (active); in experiment [9], 180 nM (active) and 151 nM (active); in [10] it was 1.37 µM (active) and 1.28 µM (active).

For `O=S(=O)(Cl)C(F)(F)C(F)(F)C(F)(F)C(F)(F)C(F)(F)C(F)(F)C(F)(F)C(F)(F)F`, the result in experiment [1], in experiment [2], in experiment [3], in [4], in experiment [5] and in [6] was inactive. Further, the outcome in experiment [8], in experiment [9] and in experiment [10] was inactive. In addition, the AC50 in experiment [9] was 7.61 µM (active).

With `O=C(Cl)C(F)(F)C(F)(F)C(F)(F)C(F)(F)C(F)(F)C(F)(F)C(F)(F)F`, the result in experiment [1], in experiment [2], in [3], in experiment [4], in experiment [5] and in experiment [6] was inactive. For the same compound, the outcome in [7], in experiment [8], in experiment [9] and in [10] was inactive.

Regarding `Cc1ccc(O)c(-n2nc3ccccc3n2)c1`, the result in experiment [1], in [2], in experiment [3], in experiment [4], in [5] and in experiment [6] was inactive. In addition, the result in [8], in experiment [9] and in experiment [10] was inactive.

Consider `CCN(CC)c1ccc(C=O)c(O)c1`, for which the result in experiment [1], in [2], in [3], in experiment [4], in [5] and in [6] was inactive. For the same compound, the outcome in experiment [8] and in experiment [10] was inactive. Moreover, in [9], the AC50 is 30.4 µM (active).

As to `NC(=O)C(F)(F)C(F)(F)C(F)(F)F`, the outcome in experiment [1], in experiment [2], in [3], in [4], in experiment [5] and in experiment [6] was inactive. The outcome in experiment [8], in [9] and in experiment [10] was inactive.
